# Results: PubChem BioAssay (Tox21)
# Unmarked numbers belong to inactive results. Results filed as inconclusive are left out. A call without a number means that no potency is given here. The source made the active and inactive calls. Unless noted, the call rests on the fitted dose curve; in most records, active means well fitted curve in the direction sought with a large enough effect in the repeat runs; inconclusive means weak or mixed curves; inactive means no such curve, though single readings can be large; an effect the other way counts as inactive or inconclusive.
# Experiments:
# [1] = qHTS assay to identify small molecule antagonists of the estrogen related receptor (ERR) signaling pathway from Tox21 library - cell viability counter screen (AID 1224834); further: nearly all actives have a fitted effect of over 30% in size; further: potency means the concentration at half of the fitted maximal effect
# In short: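 ERR cells, 2,000/well; 6 h settle at 37 C/5% CO2; pin-tool compound transfer in DMSO; 17.5 h at 37 C; CellTiter-Fluor, 30 min; fluorescence intensity.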
# [2] = target: Luciferin 4-monooxygenase (Photinus pyralis) (UniProt P08659); experiment: qHTS assay to identify small molecule inhibitors of firefly luciferase (AID 1224835); further: nearly all actives have a fitted effect of over 25% in size; further: potency means the concentration at half of the fitted maximal effect
# Luciferin 4-monooxygenase (Photinus pyralis), sequence (P08659 whole entry, looked up): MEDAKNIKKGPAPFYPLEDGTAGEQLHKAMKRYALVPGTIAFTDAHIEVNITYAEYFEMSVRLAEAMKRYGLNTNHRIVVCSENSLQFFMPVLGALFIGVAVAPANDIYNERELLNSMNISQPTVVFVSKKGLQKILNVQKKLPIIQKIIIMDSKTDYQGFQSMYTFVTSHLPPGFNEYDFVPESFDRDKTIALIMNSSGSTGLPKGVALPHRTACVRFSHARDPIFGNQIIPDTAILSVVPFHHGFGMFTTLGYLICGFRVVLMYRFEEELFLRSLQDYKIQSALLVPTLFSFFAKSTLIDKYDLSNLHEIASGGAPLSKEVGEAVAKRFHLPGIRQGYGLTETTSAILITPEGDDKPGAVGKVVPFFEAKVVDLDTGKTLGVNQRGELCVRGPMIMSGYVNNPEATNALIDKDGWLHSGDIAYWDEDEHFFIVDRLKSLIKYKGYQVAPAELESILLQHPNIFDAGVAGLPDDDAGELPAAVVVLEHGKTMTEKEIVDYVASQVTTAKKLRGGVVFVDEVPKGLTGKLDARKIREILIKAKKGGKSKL
# In short: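 Biochemical qHTS: compounds run as interplate titrations against purified firefly enzyme, with D-luciferin and ATP each at its KM concentration. Light output recorded by CCD imaging.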
# [3] = qHTS assay to identify small molecule agonists of the constitutive androstane receptor (CAR) signaling pathway - cell viability counter screen (AID 1224836); further: nearly all actives have a fitted effect of over 45% in size; further: potency means the concentration at half of the fitted maximal effect
# In short: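 Viability read-out: CellTiter-Fluor fluorescence after 23 h compound exposure at 37 C/5% CO2 in double-stable HepG2-CYP2B6-hCAR cells, with PK11195 present at 0.75 uM final; compounds tested in 15-point titration.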
# [4] = qHTS assay to identify small molecule antagonists of the constitutive androstane receptor (CAR) signaling pathway - cell viability counter screen (AID 1224837); further: nearly all actives have a fitted effect of over 45% in size
# In short: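 Viability was measured with CellTiter-Fluor in a HepG2 line carrying stably transfected hCAR and a CYP2B6-2.2kb construct. Cells were exposed for 23 hr at 37 C to 15 compound concentrations with 50 nM CITCO as agonist.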
# [5] = target: Nuclear receptor subfamily 1 group I member 3 (Homo sapiens) (UniProt Q14994); experiment: qHTS assay to identify small molecule agonists of the constitutive androstane receptor (CAR) signaling pathway (AID 1224839); further: nearly all actives have a fitted effect of over 15% in size
# Nuclear receptor subfamily 1 group I member 3 (Homo sapiens), sequence (Q14994 whole entry, looked up): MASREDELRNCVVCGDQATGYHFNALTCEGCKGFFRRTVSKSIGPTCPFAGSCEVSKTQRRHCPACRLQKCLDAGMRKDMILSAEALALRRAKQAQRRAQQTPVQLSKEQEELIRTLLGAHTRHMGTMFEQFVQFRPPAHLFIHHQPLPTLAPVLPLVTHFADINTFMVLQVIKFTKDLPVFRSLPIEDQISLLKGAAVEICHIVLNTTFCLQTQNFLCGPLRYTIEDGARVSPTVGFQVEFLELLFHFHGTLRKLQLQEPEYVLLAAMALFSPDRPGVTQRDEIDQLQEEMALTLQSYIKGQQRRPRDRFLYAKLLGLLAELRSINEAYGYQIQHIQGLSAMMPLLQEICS
# In short: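 Luminescence read-out (ONE-Glo, 30 min, room temperature) from double-stable HepG2-CYP2B6-hCAR cells exposed 24 h to 15-point compound series in presence of 0.75 uM PK11195 final.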
# [6] = qHTS assay to identify small molecule antagonists of the estrogen related receptor signaling pathway with the pleiotropic PPARgamma coactivator (PGC) from Tox21 10K library - cell viability counter screen (AID 1224840; active means well fitted cell-killing curve with a large enough effect in the repeat runs, not every such curve was filed as active; further: nearly all actives have a fitted effect of over 40% in size; further: potency means the concentration at half of the fitted maximal effect)
# In short: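 Multiplexed viability counter screen in the PGC/ERR cell line: cells treated with DMSO-dissolved compounds for 17.5 hours at 37 C, then viability measured as CellTiter-Fluor fluorescence.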
# [7] = qHTS assay to identify small molecule antagonists of the estrogen related receptor signaling pathway with the pleiotropic PPARgamma coactivator (PGC) from Tox21 10K library (AID 1224841; call rule not given here; further: actives are mostly falling curves and most rising ones were filed inactive; nearly all actives have a fitted effect of over 50% in size; further: potency means the concentration at half of the fitted maximal effect)
# In short: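 Steps: plate 2,000 PGC/ERR cells per well; incubate 6 h at 37 C with 5% CO2; transfer compounds from DMSO stocks by pin tool; incubate 18 h at 37 C; add One-Glo; measure luminescence 30 min later.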
# [8] = target: Thyrotropin receptor (Homo sapiens) (UniProt P16473); experiment: qHTS assay to identify small molecule agonists of the thyroid stimulating hormone receptor (TSHR) signaling pathway (AID 1224843; calls by dose curve; further: nearly all actives have a fitted effect of over 45% in size; further: potency means the concentration at half of the fitted maximal effect)
# Thyrotropin receptor (Homo sapiens), sequence (P16473 whole entry, looked up): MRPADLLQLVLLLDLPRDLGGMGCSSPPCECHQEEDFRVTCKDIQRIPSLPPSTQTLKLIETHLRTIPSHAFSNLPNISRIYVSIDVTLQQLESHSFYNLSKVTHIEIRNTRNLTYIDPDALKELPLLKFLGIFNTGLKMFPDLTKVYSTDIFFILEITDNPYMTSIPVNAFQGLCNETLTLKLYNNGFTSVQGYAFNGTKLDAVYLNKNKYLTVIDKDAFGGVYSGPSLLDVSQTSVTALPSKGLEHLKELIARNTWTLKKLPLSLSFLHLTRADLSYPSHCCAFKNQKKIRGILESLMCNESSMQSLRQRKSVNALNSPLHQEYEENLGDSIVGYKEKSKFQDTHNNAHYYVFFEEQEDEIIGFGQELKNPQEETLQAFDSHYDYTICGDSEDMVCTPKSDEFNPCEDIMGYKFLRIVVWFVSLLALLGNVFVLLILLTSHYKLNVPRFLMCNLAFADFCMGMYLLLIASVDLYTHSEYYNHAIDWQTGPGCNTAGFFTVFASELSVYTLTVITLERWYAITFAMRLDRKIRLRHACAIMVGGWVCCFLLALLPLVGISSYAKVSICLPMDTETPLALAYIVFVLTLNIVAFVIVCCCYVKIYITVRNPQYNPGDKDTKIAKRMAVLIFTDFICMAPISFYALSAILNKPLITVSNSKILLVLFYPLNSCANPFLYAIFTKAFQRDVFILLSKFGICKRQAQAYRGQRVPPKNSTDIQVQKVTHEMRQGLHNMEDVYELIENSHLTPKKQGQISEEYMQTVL
# In short: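 Agonist-mode screen: TSHR HEK293 cells received test chemicals for half an hour at room temperature, then HTRF cAMP detection reagents for one hour prior to fluorescence measurement. Each chemical ran as a 15-concentration series, triplicated.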
# [9] = qHTS assay to identify small molecule agonists of the hypoxia (HIF-1) signaling pathway - cell viability counter screen (AID 1224844; calls by dose curve; further: nearly all actives have a fitted effect of over 50% in size; further: potency means the concentration at half of the fitted maximal effect)
# In short: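 Cytotoxicity was measured in parallel with the HRE-driven beta-lactamase readout: after 17 hrs of compound exposure at 37C, HRE-bla ME-180 cells received CellTiter-Glo and luminescence was recorded 30 min later.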
# [10] = qHTS assay to identify small molecule agonists of H2AX (AID 1224845; active means well fitted activation curve with a large enough effect in the signal ratio in the repeat runs, not every such curve was filed as active; the % refers to the signal ratio)
# In short: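 Wild-type CHO-K1 cells, plated overnight, exposed 3hr at 37C to 15 concentrations (0.76% DMSO final). Lysed, then HTRF anti-pH2AX (S139) cryptate and anti-H2AX-d2 antibodies, 24 hr room temperature; 665/620 nm emission read.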
# [11] = qHTS assay to identify small molecule agonists of the estrogen related receptor (ERR) signaling pathway from Tox21 library (AID 1224849; calls by dose curve; further: nearly all actives have a fitted effect of over 15% in size); conditions: ERR reporter cell line, ONE-Glo luciferase, 18 h; at 92.4 µM (top of the series) unless noted
# In short: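 Cells carrying the ERR reporter were plated and allowed to settle for 6 h, exposed to library compounds for 18 h at 37 C, then lysed with ONE-Glo and luminescence measured.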
# [12] = qHTS RealTime-Glo MT Cell Viability Assay in HepG2 cells - 24 hour (AID 1224867); further: nearly all actives have a fitted effect of over 50% in size; further: potency means the concentration at half of the fitted maximal effect
# In short: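 Cell number in HepG2 cultures estimated from NanoLuc luminescence generated by metabolic reduction of a prosubstrate by living cells. The homogeneous, nonlytic format allowed repeated reads at 0, 8, 16, 24, 32 and 40 h of compound exposure.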
# [13] = A CellTox Green Cytotoxicity Assay to monitor cytotoxicity in HEK293 cells - 0 hour (AID 1224869); further: nearly all actives have a fitted effect of over 50% in size
# In short: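 Cells (HEK293, 600/well) and dye reagent are dispensed together. After 5 h at 37 C, 23 nL compound is pinned in. Plates stay at 37 C for 40 h with fluorescence read at 0h, 8h, 16h, 24h, 32h and 40h.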
# [14] = qHTS RealTime-Glo MT Cell Viability Assay in HepG2 cells - 40 hour (AID 1224870); further: nearly all actives have a fitted effect of over 50% in size; further: potency means the concentration at half of the fitted maximal effect
# In short: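 HepG2 cells (600/well) mixed with RealTime-Glo MT reagent, settled 5 h at 37 C/5% CO2 before compound addition. Nonlytic NanoLuc luminescence from viable-cell prosubstrate reduction read repeatedly during 40 h treatment at 37 C.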
# [15] = target: Nuclear receptor subfamily 1 group I member 3 (Homo sapiens) (UniProt Q14994); experiment: qHTS assay to identify small molecule antagonists of the constitutive androstane receptor (CAR) signaling pathway (AID 1224838);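 further: HepG2 cells stably expressing hCAR with CYP2B6 luciferase reporter stimulated by CITCO; nearly all actives have a fitted effect of over 40% in size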; further: potency means the concentration at half of the fitted maximal effect
# In short: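 Antagonist mode used CITCO at a final 50 nM to activate CAR in human hepatoma HepG2 cells carrying stable hCAR and a 2.2 kb CYP2B6 promoter-luciferase construct. Compounds were tested at 15 concentrations over 24 h, with luminescence as the end point.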
# [16] = qHTS assay to identify small molecule agonists of the hypoxia (HIF-1) signaling pathway (AID 1224846; active means well fitted activation curve with a large enough effect in the signal ratio in the repeat runs, not every such curve was filed as active; the % refers to the signal ratio)
# In short: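 Compounds from the Tox21 10K library, dissolved in DMSO, are tested for induction of a hypoxia response element–controlled beta-lactamase reporter in ME-180 cells. Exposure lasts 17 hrs at 37C after a 5 hr settling period, followed by CCF4-AM FRET substrate.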
# [17] = qHTS assay to identify small molecule agonists of H2AX - cell viability counter screen (AID 1224847; calls by dose curve; further: nearly all actives have a fitted effect of over 30% in size; further: potency means the concentration at half of the fitted maximal effect)
# In short: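 CHO-K1 wt, 1000 cells/well, o/n 37C; cpds 15 conc, 3 h 37C, 0.76% DMSO; CellTiter-Glo, 30 min RT, luminescence.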
# [18] = qHTS RealTime-Glo MT Cell Viability Assay in HEK293 cells - 32 hour (AID 1224868); further: nearly all actives have a fitted effect of over 50% in size; further: potency means the concentration at half of the fitted maximal effect
# In short: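 Homogeneous bioluminescent viability format in HEK293 cells (600 cells/well). Following 5 h at 37 C/5% CO2, 23 nL compound was pintooled; the signal was measured repeatedly during 40 h incubation.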
# [19] = qHTS assay to identify small molecule antagonists of the estrogen related receptor (ERR) signaling pathway from Tox21 library (AID 1224848); further: nearly all actives have a fitted effect of over 50% in size; further: potency means the concentration at half of the fitted maximal effect
# In short: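 Quantitative high-throughput format: ERR reporter cells (2,000/well) pre-incubated 6 h, treated 18 h at 37 C with compounds in DMSO alongside positive and negative controls, then read by ONE-Glo luminescence.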
# [20] = qHTS assay to identify small molecule agonists of the estrogen related receptor signaling pathway with the pleiotropic PPARgamma coactivator (PGC) from Tox21 10K library (AID 1224842); further: nearly all actives have a fitted effect of over 15% in size
# In short: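 PGC/ERR reporter cell line, 2,000 cells per well, incubated 6 h at 37 C before 23 nL compound in DMSO was added. After 18 h at 37 C, One-Glo luminescence read following 30 min at room temperature.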
Structure (SMILES),Potency [1],Potency [2],Potency [3],Potency [4],Potency [5],Potency [6],Potency [7],Potency [8],Potency [9],Potency [10],"activity change, positive = activation [11] [%]",Potency [12],Potency [13],Potency [14],Potency [15],outcome [16],Potency [17],Potency [18],Potency [19],Potency [20]
NC(=O)CI,inactive,80.4 µM (active),inactive,inactive,inactive,inactive,inactive,inactive,35 µM (active),inactive,-20,13.9 µM (active),inactive,6.22 µM (active),,,,,,
CCN(C)N=O,inactive,inactive,inactive,inactive,inactive,,,inactive,inactive,inactive,,inactive,inactive,inactive,inactive,inactive,inactive,inactive,,
Clc1cc(Cl)c(Cl)c(Cl)c1,inactive,inactive,inactive,inactive,inactive,,,inactive,inactive,inactive,,inactive,inactive,inactive,inactive,inactive,inactive,inactive,,
CCCN(CC1CC1)c1c([N+](=O)[O-])cc(C(F)(F)F)cc1[N+](=O)[O-],inactive,inactive,inactive,inactive,,inactive,,6.86 µM (active),,inactive,,inactive,inactive,inactive,inactive,inactive,inactive,inactive,,
CCOP(O)OCC,inactive,inactive,inactive,inactive,inactive,,,inactive,inactive,inactive,,inactive,inactive,inactive,inactive,inactive,,inactive,,
CC(Cl)C(C)Cl (stereo not drawn),inactive,inactive,inactive,inactive,,inactive,inactive,,inactive,inactive,0.315,,inactive,inactive,,inactive,inactive,,inactive,
CCC(C)(NC(=O)c1cc(Cl)c(C)c(Cl)c1)C(=O)CCl (stereo not drawn),24.5 µM (active),inactive,61.5 µM (active),,inactive,24.5 µM (active),3.88 µM (active),43.5 µM (active),,inactive,-68.6,49.3 µM (active),inactive,49.3 µM (active),48.9 µM (active),,114 µM (active),,9.75 µM (active),inactive
CCCC(=O)Cl,inactive,inactive,inactive,inactive,,inactive,,inactive,,inactive,,inactive,inactive,inactive,,inactive,inactive,,,
CCOS(C)(=O)=O,inactive,inactive,inactive,inactive,,inactive,,inactive,,inactive,,,inactive,inactive,,inactive,inactive,inactive,,
O=C(N[C@H](c1ccccc1)[C@@H]1CN2CCC1CC2)c1c(Cl)ccc(C(F)(F)F)c1Cl,49.3 µM (active),inactive,98.4 µM (active),,inactive,,31.1 µM (active),,inactive,,-42.3,,inactive,inactive,,inactive,182 µM (active),70.2 µM (active),39.2 µM (active),inactive
C[C@]12CC[C@H]3[C@@H](CCC4=CC(=O)CC[C@@H]43)[C@@H]1CC[C@@H]2OC(=O)CCC1CCCCC1,inactive,inactive,inactive,inactive,,inactive,,,inactive,,,inactive,inactive,inactive,,inactive,,inactive,,
C=CC(C)=O,inactive,inactive,inactive,inactive,,,inactive,inactive,inactive,inactive,-0.611,inactive,inactive,inactive,,inactive,inactive,inactive,,inactive
CCOC(=O)COc1cc(-c2nn(C)c(OC(F)F)c2Cl)c(F)cc1Cl,inactive,inactive,,inactive,inactive,inactive,inactive,,inactive,inactive,3.17,,inactive,inactive,inactive,inactive,inactive,,inactive,inactive
